# Reference: PubChem BioAssay AID463173 (ICCB-Longwood Screening Facility, Harvard Medical School, 2010)
# Among all 52,000 compounds or so, about 4,300 (8.3%) were called active. The sample as a whole holds a higher share of actives than the screen did. Unmarked numbers belong to inactive results. Rule as the data show it: active = survival mostly below about 52% (no sharp cut-off); inactive = mostly above about 56%.
# System: DeltatarO mutant
# Assay: S. aureus survival, RN4220 and DeltatarO strains – OD600, teichoic acid synthesis inhibitors, primary screen (AID 463173)
# Conditions: S. aureus RN4220 wild type/DeltatarO growth, OD600, 18 h, active compounds read low, screened at 18.75 µg/mL (by protocol)
row,Structure (SMILES),survival
1,COC(=O)c1ccc(Cl)cc1NC(=O)N(Cc1ccc(C)o1)C1CCN(C(C)=O)CC1,95%
2,Cc1ccc(S(=O)(=O)c2nnn3c2nc(N2CCC(C)CC2)c2cc(Cl)ccc23)cc1C,78%
3,COc1ccc(C(=O)N(Cc2ccc(N(C)C)cc2)CC2CCCO2)cc1 (stereo unspecified),63%
4,Cn1c(=O)c2c(-c3ccccc3)n3c4ccccc4nc(-c4ccccc4)c3c2n(C)c1=O,82%
5,CN(C)CCNC(=O)Cn1nc(N2CCN(c3ccccc3)CC2)ccc1=O,86%
6,CCOc1ccc(-c2nonc2NC(=O)c2oc3ccc(Cl)cc3c2C)cc1,64%
7,COc1ccc(-c2nc3scc(CCNS(=O)(=O)c4ccc(C)cc4)n3n2)cc1,70%
8,COc1ccc2c(c1)sc1ncc(C(=O)NCc3ccccc3F)c(=O)n12,101%
9,COc1cccc(CNC(=O)C2CCN(c3ncnc4c3nc3n4CCCCC3)CC2)c1,86%
10,CCOC(=O)c1c(Oc2ccc(OC)cc2)nnc(-c2ccccc2)c1-c1ccccc1,75%
11,CN1CCc2nc3sc(C(=O)Nc4cccc(C#N)c4)c(N)c3cc2C1,54% (active)
12,O=C(O)CCCc1nc2ccccc2s1,75%
13,CCN1CCSc2ccc(C(=O)NCc3ccc(F)cc3)cc21,97%
14,Cc1cc(NC(=O)NCc2ccc3c(c2)CCN3C(=O)c2ccccc2)ccc1Br,116%
15,Cc1cccc(NC(c2nnc(-c3ccccc3)o2)c2ccc(F)cc2Cl)c1C (stereo unspecified),61%
16,O=C(CN1CCN(c2ccc(F)cc2)CC1)N1CCCC1,83%
17,CN(Cc1ccccc1)S(=O)(=O)c1nnc(NC(=O)c2ccccc2Cl)s1,29% (active)
18,Cc1ccc(-c2noc(-c3ccc(NCc4cccnc4)c([N+](=O)[O-])c3)n2)cc1,104%
19,Cc1cc(C)cc(NC(=O)CN2C(=O)c3ccccc3Sc3ccc(C(=O)N4CCOCC4)cc32)c1,89%
20,CCc1ccc(CNC(=O)c2c(C)oc3ncn(CC(C)C)c(=O)c23)cc1,88%
21,CS(=O)(=O)c1ncc(N(Cc2ccccc2)Cc2ccco2)c(C(=O)Nc2cccc(C(F)(F)F)c2)n1,52%
22,COc1ccc(-c2nc3sc(CCNC(=O)c4cc(OC)c(OC)c(OC)c4)c(C)n3n2)cc1,83%

row,Structure (SMILES),survival
1,Cc1ccc(OCC(=O)Nc2ccc(OCc3cc(=O)n4cccc(C)c4n3)cc2)cc1C,-5% (active)
2,CCc1ccc2nc(N(Cc3cccnc3)C(C)=O)sc2c1,91%
3,CN(C)CCCNc1cc(N2CCN(C3CCCCC3)CC2)c2noc3c2c1C(=O)c1ccccc1-3,51%
4,COc1ccc(-c2nc(C)c(CCNC(=O)c3cccc(C)c3)s2)cc1OC,86%
5,CCCCN(CC)CCNC(=O)CN1C(=O)COc2ccc(S(=O)(=O)N3CCOCC3)cc21,86%
6,Cc1nc(-c2ccccc2)sc1-c1ccc(SCC(=O)Nc2ccccc2)nn1,24%
7,Cc1ccc(NC(=O)c2c(C)nc3sc(C(=O)Nc4ccc(F)cc4)c(N)c3c2-c2ccc(C)o2)c(C)c1,60%
8,COc1cc2c(cc1OC)C1=C(C#N)CN(C3CCCCC3)CN1CC2,83%
9,CCOc1ccc2oc(=O)cc(CN3CCN(C(=O)c4ccc(F)cc4)CC3)c2c1,31% (active)
10,O=C(CSc1nc2nccnc2c(=O)n1CCc1c[nH]c2ccccc12)Nc1ccccc1,73%
11,Cc1c(Cl)cccc1NC(=O)CC(c1cccs1)N1Cc2ccccc2C1=O (stereo unspecified),32% (active)
12,COc1ccc(OC)c(CCNC(=O)c2cc3c(=O)n(C)c4ccccc4c3n2C)c1,43% (active)
13,CCOc1ccc(NC(=O)c2c(NC(=O)c3cccs3)sc3c2CCC(C(C)(C)C)C3)cc1 (stereo unspecified),67%
14,COc1ccc(N(C(=O)c2ccco2)C(C(=O)NC2CCCC2)c2cc(OC)c(OC)c(OC)c2)cc1 (stereo unspecified),84%
15,COc1cc(CNCCSc2nnnn2C)cc(Cl)c1OCc1ccccc1,44% (active)
16,CCN(C(=O)CSc1nc(-c2ccccc2)no1)c1cccc(C)c1,-3% (active)
17,Cc1ccc(C2=CC(c3ccccc3F)n3c(nc4ccccc43)N2)cc1C (stereo unspecified),70%
18,CCc1nnc2n1N(C(C)=O)C(c1ccc(C(C)(C)C)cc1)=C(C(C)=O)S2,96%
19,COc1ccc(OC)c(NC(=O)CCn2cnnn2)c1,80%
20,CCN(CC)CCCNC(=O)Cn1ncc2c3ccccc3n(Cc3ccccc3)c2c1=O,95%
21,COc1cc(O)ccc1-c1nc2ccc(Br)cn2c1Nc1ccccc1C,46% (active)
22,CC(C)(C)C1CCc2nc(NC(=O)c3cccc(Cl)c3)sc2C1 (stereo unspecified),3% (active)

row,Structure (SMILES),survival
1,COc1ccc(-c2noc(CN(C(=O)c3ccc(C)cc3C)C(C)C)n2)cc1,-3% (active)
2,COC(=O)c1ccc2c(=O)n(CCCCCC(=O)N3CCN(c4ccc(Cl)cc4)CC3)c(=O)[nH]c2c1,116%
3,CSc1ncc(C(=O)NCc2ccc(F)cc2)c(-c2ccccc2)n1,95%
4,Cc1ccc2nc(-c3cccs3)c(Nc3ccc4c(c3)OCCO4)n2c1,99%
5,CCN(CC)c1nn2c(=O)c(C(=O)NCc3ccc(OC)cc3OC)cnc2s1,75%
6,O=c1c2ccccc2nc(-c2ccc(Cl)cc2)n1CCCCOc1ccc(F)cc1,45% (active)
7,Cc1cc(N2CCCCC2)nc2ccc(NC(=O)/C=C/c3ccccc3OC(C)C)cc12,73%
8,COc1ccccc1N1CCN(C(=O)CCS(=O)(=O)c2cc(Br)cc3c2N(C(C)=O)CC3)CC1,53%
9,CCOC(=O)c1ccc(NC(=O)c2ccc3c(c2)CCN3S(=O)(=O)c2ccc(Cl)cc2)cc1,64%
10,COc1cccc(CSc2nc3n(n2)C(c2ccccc2C)C(C(=O)Nc2ccccc2OC)=C(C)N3)c1 (stereo unspecified),69%
11,CCOc1ccc(/C=C/C(=O)NCc2ccco2)cc1OC,83%
12,O=C(C1CCC(Cn2c(=O)c3sccc3n(Cc3ccccc3)c2=O)CC1)N1CCCCC1 (stereo unspecified),78%
13,CCc1ccc2oc(-c3ccc(NC(=O)c4cc5ccccc5o4)cc3)nc2c1,40% (active)
14,O=C(NCc1ccc2c(c1)CCN2C(=O)c1ccc(F)cc1)c1c(F)cccc1F,85%
15,CC(C)Oc1ccc(CNS(=O)(=O)c2csc(C(N)=O)c2)cc1,101%
16,COc1ccccc1-c1ccnc2c(-c3ccc(Br)cc3)c(C)nn12,94%
17,CC(=O)Nc1ccc(OC(=O)c2ccco2)cc1,71%
18,N#Cc1ccc(NC(=O)c2cc(-c3cccc(Cl)c3)on2)cc1,71%
19,Fc1cccc(Cl)c1CNc1n[nH]c(-c2ccco2)n1,76%
20,CCOC(=O)c1cccc(NC(=O)Cn2cnc3nc4c(cc3c2=O)CCCC4)c1,94%
21,CCOc1ccc(CNC(=O)Cn2nc(C)n3cccc3c2=O)cc1,101%
22,COc1cc2ncc(C(=O)c3ccc(C)cc3)c(N3CCCCC3)c2cc1OC,2% (active)

row,Structure (SMILES),survival
1,CCOC(=O)c1c(C)[nH]c(C)c1S(=O)(=O)NCC(=O)N1CCN(c2ccccc2OC)CC1,102%
2,COc1cccc(-c2cc(C(=O)Nc3c(C)nn(Cc4ccccc4Cl)c3C)no2)c1,34% (active)
3,COC(=O)CN1C(=O)C(C)(C)c2cc(S(=O)(=O)Nc3ccc(Br)cc3F)ccc21,90%
4,COc1cc(-c2nc(Cn3nnc(C(=O)Nc4cccc(Cl)c4)c3C)c(C)o2)cc(OC)c1OC,80%
5,CCOc1ccc(CC(=O)Nc2ccc3nc(N4CCCCC4)cc(C)c3c2)cc1OCC,92%
6,CCOC(=O)c1cc2c(=O)n3ccccc3nc2n(CCCOC)c1=NC(=O)C(C)Oc1ccccc1 (stereo unspecified),48% (active)
7,COC(=O)c1ccc(-n2c(/C=C\c3cccc(Br)c3)nc3ccccc3c2=O)cc1,70%
8,COc1ccc(C2=Nn3c(nc4sc(C(=O)Nc5cccc(C)c5)c(C)c4c3=O)SC2)cc1,105%
9,Cc1ccc(C)c2c(N)c3c(nc12)CCCCC3,96%
10,COc1cccc(C(=O)Nc2ccccc2C(=O)OCc2cc(=O)n3c4c(sc3n2)CCCC4)c1,57%
11,Cc1ccc2oc(-c3ccc(NC(=O)CCC(=O)O)cc3)nc2c1,86%
12,COc1cc(NC(=O)C(NS(=O)(=O)c2ccc3c(c2)CCCC(=O)N3)C(C)C)cc(OC)c1 (stereo unspecified),71%
13,CCc1ccc(Cn2c(CNS(=O)(=O)c3ccc(F)c(Cl)c3)nc3cccnc32)cc1,20% (active)
14,COc1ccc(C(=O)Nc2nc(-c3nnn(-c4cc(OC)ccc4OC)c3C)ns2)cc1,109%
15,CCOc1ccc(CN2C(=O)C(=O)c3cccc(C)c32)cc1OC,118%
16,CCN(CC)C(NC(=O)c1ccccc1)C(=O)c1ccccc1 (stereo unspecified),85%
17,CC1CCC(Nc2nc3c(-c4cccc(C(F)(F)F)c4)nnn3c3ccccc23)CC1 (stereo unspecified),-3% (active)
18,CCOC(=O)c1[nH]c2c(c1Cc1ccccc1)C(=O)CC(c1ccc(Cl)cc1)C2 (stereo unspecified),92%
19,Cc1cccc(C)c1NC(=O)C1CCN(S(=O)(=O)c2cccc3nsnc23)CC1,89%
20,CCC(C)NC(=O)Cn1c(=O)cc(-c2ccccc2)c2c(C)nn(C)c21 (stereo unspecified),70%
